Unmarked numbers belong to inactive results.

Assay in all cases: log2 ratio of Biotin-Ahx-Ub-VS probe labelling (fragment/DMSO); higher = less target engagement (more negative = stronger competition), active = hit call of the paper (q ≤ 0.05, log2 ratio ≤ -1)
What all share (details): compound concentration: 200 uM; treatment time: 3 h

One assay deals with UniProt O00507. In short, it runs like this:
(§1)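 Labelled DUBs were enriched with NeutrAvidin, digested with LysC and trypsin, and run by diaPASEF LC-MS/MS. The labelling used Biotin-Ahx-Ub-VS at 0.5 µM final for 1 h on HEK293T lysate (495 µg per sample) previously treated in triplicate with fragment at 200 µM or vehicle for 3 h. Values are average log2 fragment/vehicle ratios by unpaired t-test on global-median-normalised Spectronaut quantities of proteins with ≥2 unique peptides.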

For a further assay, the target named is UniProt P51784. A digest of the protocol: as §1
Chain of UniProt P51784 (P51784 whole entry): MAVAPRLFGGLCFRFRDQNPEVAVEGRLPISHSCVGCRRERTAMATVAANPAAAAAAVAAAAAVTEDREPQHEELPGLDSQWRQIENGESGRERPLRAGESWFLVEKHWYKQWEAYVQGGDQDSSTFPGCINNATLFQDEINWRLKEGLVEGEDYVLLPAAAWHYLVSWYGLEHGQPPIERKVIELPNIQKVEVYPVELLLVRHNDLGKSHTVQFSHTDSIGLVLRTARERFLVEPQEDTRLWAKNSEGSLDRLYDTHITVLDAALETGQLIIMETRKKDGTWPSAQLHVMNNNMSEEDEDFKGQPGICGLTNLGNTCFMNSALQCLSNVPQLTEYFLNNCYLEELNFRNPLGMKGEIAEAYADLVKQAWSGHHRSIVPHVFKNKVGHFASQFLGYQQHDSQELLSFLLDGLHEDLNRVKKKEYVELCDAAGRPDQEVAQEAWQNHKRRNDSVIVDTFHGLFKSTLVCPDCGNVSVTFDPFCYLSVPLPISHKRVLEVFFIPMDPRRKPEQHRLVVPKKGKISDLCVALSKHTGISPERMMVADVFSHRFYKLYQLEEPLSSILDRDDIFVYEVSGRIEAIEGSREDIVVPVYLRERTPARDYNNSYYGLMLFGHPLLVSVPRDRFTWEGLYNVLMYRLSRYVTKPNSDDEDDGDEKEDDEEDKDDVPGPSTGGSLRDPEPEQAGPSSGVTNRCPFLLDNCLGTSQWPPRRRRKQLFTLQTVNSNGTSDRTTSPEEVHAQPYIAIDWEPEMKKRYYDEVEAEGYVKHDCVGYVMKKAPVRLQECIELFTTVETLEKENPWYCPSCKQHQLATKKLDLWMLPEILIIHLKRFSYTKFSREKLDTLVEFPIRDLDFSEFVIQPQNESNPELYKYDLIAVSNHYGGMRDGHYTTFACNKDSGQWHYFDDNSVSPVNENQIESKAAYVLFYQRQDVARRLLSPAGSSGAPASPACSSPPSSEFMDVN
The target in another assay is T1, UniProt Q5T2D3.
T1 sequence (whole entry): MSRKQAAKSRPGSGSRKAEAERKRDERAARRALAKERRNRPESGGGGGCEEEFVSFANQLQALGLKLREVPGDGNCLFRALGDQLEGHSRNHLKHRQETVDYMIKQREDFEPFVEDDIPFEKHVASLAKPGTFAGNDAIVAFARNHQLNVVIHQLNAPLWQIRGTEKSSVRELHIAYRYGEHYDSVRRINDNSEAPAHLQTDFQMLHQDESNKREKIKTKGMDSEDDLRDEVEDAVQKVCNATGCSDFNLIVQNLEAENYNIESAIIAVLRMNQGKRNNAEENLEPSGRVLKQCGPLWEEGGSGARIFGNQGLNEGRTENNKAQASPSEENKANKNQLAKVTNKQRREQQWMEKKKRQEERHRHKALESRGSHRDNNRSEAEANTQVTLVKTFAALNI
A digest of the protocol: as §1

Another assay addresses T2, UniProt Q8TE49.
T2 sequence (whole entry): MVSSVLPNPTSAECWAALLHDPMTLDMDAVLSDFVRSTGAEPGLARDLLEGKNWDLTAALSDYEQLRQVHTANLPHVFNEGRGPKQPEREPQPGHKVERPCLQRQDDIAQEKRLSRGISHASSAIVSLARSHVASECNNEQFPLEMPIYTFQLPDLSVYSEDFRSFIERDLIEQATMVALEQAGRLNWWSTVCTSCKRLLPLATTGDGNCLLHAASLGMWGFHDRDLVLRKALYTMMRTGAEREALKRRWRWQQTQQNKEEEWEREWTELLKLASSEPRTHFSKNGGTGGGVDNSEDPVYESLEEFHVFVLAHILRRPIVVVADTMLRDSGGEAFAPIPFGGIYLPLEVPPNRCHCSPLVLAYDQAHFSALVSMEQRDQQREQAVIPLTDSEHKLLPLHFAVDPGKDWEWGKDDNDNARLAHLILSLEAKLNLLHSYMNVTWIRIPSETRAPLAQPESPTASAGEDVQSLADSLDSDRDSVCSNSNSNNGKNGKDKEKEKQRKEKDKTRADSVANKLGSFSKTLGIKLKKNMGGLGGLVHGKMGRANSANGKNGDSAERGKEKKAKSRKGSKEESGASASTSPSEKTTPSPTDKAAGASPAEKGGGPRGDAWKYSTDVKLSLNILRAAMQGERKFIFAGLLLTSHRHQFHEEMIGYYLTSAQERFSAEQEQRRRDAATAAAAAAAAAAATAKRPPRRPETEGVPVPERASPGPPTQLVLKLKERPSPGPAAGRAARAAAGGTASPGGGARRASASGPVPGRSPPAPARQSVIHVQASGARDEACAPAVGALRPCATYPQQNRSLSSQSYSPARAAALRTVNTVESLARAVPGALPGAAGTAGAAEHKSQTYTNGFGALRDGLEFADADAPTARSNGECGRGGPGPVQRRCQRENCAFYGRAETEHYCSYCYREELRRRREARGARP
In short, it runs like this: as §1

The next assay addresses T3, UniProt Q9P2H5.
T3 sequence (whole entry): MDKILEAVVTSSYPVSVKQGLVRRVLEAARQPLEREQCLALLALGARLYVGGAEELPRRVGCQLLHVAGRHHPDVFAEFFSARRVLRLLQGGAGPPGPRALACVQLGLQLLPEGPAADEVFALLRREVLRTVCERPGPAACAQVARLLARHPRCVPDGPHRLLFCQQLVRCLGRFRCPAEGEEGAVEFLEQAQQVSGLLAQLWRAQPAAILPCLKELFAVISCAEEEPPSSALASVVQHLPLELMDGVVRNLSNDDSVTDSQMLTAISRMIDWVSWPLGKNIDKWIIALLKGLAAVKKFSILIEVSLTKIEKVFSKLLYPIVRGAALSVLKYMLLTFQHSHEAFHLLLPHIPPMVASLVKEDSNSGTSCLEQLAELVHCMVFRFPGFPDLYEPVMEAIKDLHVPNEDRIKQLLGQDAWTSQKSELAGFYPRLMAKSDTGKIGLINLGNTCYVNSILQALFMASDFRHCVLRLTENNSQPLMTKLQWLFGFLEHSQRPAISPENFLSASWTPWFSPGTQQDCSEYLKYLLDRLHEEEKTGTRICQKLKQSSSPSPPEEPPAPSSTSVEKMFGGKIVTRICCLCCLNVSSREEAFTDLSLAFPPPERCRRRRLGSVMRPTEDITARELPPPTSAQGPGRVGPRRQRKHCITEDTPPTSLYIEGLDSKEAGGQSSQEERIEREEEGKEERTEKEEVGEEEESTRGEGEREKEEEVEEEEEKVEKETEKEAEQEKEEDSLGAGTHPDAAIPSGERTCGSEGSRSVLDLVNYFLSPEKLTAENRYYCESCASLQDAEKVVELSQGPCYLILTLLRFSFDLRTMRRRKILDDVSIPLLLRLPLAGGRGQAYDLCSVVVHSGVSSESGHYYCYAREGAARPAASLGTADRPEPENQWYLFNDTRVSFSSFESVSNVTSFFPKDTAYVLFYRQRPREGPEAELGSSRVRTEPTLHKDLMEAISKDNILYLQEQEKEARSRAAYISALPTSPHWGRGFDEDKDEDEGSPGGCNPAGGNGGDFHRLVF
In short, it runs like this:
as §1

A further assay deals with T4, UniProt Q9UGI0.
T4 sequence (whole entry): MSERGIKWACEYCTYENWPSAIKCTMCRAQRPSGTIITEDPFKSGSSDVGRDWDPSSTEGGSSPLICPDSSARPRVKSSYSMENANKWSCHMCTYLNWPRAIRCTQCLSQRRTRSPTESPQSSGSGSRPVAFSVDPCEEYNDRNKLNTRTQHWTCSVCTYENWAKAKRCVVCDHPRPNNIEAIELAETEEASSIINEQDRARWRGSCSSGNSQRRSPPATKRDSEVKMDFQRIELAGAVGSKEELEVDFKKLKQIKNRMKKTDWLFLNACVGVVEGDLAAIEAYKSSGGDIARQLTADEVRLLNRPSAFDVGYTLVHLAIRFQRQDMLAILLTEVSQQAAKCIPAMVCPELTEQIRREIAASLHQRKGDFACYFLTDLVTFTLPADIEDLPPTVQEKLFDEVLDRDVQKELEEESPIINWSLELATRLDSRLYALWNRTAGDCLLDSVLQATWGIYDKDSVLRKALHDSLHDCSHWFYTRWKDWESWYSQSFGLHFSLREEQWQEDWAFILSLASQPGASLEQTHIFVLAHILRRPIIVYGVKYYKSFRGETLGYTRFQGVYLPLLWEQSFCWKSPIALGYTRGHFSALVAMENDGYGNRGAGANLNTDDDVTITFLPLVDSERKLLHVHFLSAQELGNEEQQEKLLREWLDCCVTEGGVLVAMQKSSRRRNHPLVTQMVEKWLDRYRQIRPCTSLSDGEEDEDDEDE
A digest of the protocol:
as §1

The target in a further assay is T5, YOD1 (UniProt Q5VVQ6).
T5 sequence (whole entry): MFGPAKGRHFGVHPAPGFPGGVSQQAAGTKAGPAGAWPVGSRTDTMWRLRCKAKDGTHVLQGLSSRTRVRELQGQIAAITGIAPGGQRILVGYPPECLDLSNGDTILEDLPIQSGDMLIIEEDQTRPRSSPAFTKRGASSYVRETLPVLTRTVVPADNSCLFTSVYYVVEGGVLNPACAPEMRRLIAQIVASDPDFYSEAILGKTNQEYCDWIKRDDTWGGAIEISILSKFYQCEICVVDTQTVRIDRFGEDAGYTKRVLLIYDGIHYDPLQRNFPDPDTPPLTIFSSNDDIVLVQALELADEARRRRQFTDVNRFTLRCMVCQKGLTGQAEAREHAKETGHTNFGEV
A digest of the protocol: as §1

Chain of UniProt O00507 (O00507 whole entry, the tested form may be a part): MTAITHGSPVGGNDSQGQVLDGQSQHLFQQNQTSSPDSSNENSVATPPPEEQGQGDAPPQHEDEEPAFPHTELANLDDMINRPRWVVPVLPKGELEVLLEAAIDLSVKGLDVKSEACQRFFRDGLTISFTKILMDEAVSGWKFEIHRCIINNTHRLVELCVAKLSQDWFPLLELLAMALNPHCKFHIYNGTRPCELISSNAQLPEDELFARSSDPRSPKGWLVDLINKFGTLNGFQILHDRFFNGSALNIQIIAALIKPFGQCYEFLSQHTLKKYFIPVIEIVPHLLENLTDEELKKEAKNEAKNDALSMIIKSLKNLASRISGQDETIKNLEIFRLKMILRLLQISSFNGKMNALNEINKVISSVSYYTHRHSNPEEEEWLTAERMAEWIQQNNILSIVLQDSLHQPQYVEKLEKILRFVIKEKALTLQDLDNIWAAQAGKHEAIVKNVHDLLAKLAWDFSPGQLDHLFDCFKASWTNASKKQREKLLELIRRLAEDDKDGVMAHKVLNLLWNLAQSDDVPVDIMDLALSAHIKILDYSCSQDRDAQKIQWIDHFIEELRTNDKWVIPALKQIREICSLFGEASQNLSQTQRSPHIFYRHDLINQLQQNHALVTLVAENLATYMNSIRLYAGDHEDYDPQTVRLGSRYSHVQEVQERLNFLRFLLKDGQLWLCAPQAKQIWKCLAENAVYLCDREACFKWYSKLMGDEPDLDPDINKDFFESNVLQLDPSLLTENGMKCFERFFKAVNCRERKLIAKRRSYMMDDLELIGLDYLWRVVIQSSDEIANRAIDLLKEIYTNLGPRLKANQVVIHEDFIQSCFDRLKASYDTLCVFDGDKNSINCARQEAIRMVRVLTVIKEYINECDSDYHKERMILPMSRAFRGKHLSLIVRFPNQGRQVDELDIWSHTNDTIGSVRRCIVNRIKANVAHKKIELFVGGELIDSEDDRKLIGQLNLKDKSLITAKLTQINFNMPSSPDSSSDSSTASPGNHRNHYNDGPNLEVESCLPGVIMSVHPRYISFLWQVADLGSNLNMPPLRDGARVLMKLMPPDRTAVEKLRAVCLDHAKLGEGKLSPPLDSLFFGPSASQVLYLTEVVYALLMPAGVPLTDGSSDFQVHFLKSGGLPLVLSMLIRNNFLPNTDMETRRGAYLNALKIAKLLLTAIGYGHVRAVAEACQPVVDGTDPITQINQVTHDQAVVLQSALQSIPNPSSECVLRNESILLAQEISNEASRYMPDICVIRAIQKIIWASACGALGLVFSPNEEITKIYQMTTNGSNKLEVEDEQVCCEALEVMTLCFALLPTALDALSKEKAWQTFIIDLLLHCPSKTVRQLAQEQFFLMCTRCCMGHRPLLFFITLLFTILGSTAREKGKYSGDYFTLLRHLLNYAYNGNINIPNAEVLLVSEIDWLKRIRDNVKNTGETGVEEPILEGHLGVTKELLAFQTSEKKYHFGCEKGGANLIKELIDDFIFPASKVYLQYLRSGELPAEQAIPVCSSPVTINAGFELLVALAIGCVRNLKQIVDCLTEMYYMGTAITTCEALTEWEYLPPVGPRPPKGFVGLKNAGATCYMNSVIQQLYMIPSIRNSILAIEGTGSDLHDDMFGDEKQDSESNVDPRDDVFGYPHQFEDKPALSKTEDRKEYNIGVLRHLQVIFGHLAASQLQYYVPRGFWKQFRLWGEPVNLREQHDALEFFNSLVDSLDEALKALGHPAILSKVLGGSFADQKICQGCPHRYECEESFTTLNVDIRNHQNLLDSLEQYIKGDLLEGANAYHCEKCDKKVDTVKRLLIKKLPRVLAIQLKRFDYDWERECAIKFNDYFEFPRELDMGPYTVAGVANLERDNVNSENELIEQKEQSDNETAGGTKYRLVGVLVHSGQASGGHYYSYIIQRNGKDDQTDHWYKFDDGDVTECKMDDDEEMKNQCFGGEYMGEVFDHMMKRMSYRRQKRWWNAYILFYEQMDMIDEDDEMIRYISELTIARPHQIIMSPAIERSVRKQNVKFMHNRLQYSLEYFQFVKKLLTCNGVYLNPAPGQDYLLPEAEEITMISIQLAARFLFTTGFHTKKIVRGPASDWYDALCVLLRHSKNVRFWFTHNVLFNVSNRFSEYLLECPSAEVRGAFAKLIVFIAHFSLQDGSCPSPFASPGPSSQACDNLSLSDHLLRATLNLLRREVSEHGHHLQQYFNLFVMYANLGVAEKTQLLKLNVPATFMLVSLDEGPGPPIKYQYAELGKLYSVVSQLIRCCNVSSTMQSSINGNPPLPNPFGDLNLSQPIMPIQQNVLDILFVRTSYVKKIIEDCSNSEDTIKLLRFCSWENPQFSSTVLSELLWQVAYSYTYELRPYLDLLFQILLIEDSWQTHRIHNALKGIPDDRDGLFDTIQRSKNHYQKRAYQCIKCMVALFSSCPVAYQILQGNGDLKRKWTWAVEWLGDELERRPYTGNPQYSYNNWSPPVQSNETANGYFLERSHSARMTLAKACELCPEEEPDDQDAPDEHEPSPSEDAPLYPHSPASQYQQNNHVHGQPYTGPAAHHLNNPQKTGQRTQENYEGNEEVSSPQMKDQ

On to `O=C(CCl)NCc1cccc(F)c1`, for which the “log2 ratio of Biotin-Ahx-Ub-VS probe labelling” value (“log2 ratio” below) is 0.176 with UniProt O00507; -0.104 in the assay with UniProt P51784; -0.0819 with UniProt Q5T2D3; -0.349 with UniProt Q8TE49; 0.0328 in the assay with UniProt Q9P2H5; -0.684 in the assay with UniProt Q9UGI0. Further, in the assay with YOD1, the “log2 ratio” value was -0.0324.
`Cc1ccccc1OCC(=O)N1CCN(C(=O)CCl)CC1`: the “log2 ratio” value was 0.258 with UniProt O00507; -0.215 with UniProt P51784; -0.106 with UniProt Q5T2D3; -0.335 in the assay with UniProt Q8TE49; -0.172 in the assay with UniProt Q9P2H5; -0.104 with UniProt Q9UGI0. The “log2 ratio” value with YOD1 is -0.00243.
Regarding `O=C(CCl)N1CCN(C(=O)N2CCCCC2)CC1`, the “log2 ratio” value with UniProt O00507 was -1.18 (active); in the assay with UniProt P51784, -0.772; with UniProt Q5T2D3, -0.618; in the assay with UniProt Q8TE49 it was -0.968; with UniProt Q9P2H5 it was -0.897; in the assay with UniProt Q9UGI0, -1.27 (active). The “log2 ratio” value in the assay with YOD1 is -0.827.
`Cc1ccc(C)c(NC(=O)CCl)c1`: the “log2 ratio” value with UniProt O00507 is -0.612; with UniProt P51784, -0.335; with UniProt Q5T2D3, -0.41; with UniProt Q8TE49, -0.57; with UniProt Q9P2H5, -0.295; with UniProt Q9UGI0, -0.449. The “log2 ratio” value in the assay with YOD1 was -0.599.
As for `CC(C)n1nccc1NC(=O)CCl`, the “log2 ratio” value is -0.0553 with UniProt O00507; 0.033 in the assay with UniProt P51784; -0.201 with UniProt Q5T2D3; -1.34 (active) with UniProt Q8TE49; -0.152 with UniProt Q9P2H5; -0.9 in the assay with UniProt Q9UGI0. Further, in the assay with YOD1, the “log2 ratio” value is 0.0661.
In the case of `Cc1cccc2nc(CCNC(=O)CCl)cn12.Cl`, the “log2 ratio” value is -0.595 in the assay with UniProt O00507; -0.113 in the assay with UniProt P51784; -0.351 with UniProt Q5T2D3; -0.764 with UniProt Q8TE49; -0.327 with UniProt Q9P2H5; -0.846 with UniProt Q9UGI0. For the same compound, in the assay with YOD1, the “log2 ratio” value is -0.336.
Regarding `O=C(CCl)Nc1ccc2c(c1)OC(F)(F)O2`, the “log2 ratio” value in the assay with UniProt O00507 is -0.0305; with UniProt P51784, 0.0816; with UniProt Q5T2D3, -0.375; with UniProt Q8TE49, -0.815; with UniProt Q9P2H5 it was -0.115; with UniProt Q9UGI0 it was -0.637. Also, the “log2 ratio” value with YOD1 is -0.0381.
`CC(NC(=O)CCl)c1csc(-c2ccccc2)n1.Cl` (stereo not drawn): the “log2 ratio” value in the assay with UniProt O00507 is -0.472; with UniProt P51784, -0.138; with UniProt Q5T2D3, -0.671; in the assay with UniProt Q8TE49, -1.08 (active); in the assay with UniProt Q9P2H5, -0.482; in the assay with UniProt Q9UGI0, -0.494. Moreover, in the assay with YOD1, the “log2 ratio” value was -0.459.
Take `NC(=O)C1CCCCN1C(=O)CCl` (stereo not drawn): the “log2 ratio” value was 0.156 with UniProt O00507; -0.0148 in the assay with UniProt P51784; -0.206 with UniProt Q5T2D3; -1.95 (active) with UniProt Q8TE49; -0.204 with UniProt Q9P2H5; -0.866 with UniProt Q9UGI0. Also, in the assay with YOD1, the “log2 ratio” value was 0.154.

(Values after the supplement of paper PMC11732987, “Enantioselective OTUD7B fragment discovery through chemoproteomics screening and high-throughput optimisation” (Communications Chemistry, 2025).)
